An excerpt weighted towards active compounds, which were near 4.2% of everything screened.
NLRP3 yeast inh – NALP3 inflammasome inhibitors in reconstituted yeast, primary screen, luminescence, uHTS; Yeast reconstituted NLRP3/ASC/caspase-1, beta-gal luminescence, 24 h; inhibition, % at 10 µM; 330,000 compounds, 0.39% hits;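 active means inhibition of 50% or more; inactive means inhibition below 50%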;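 further: plate controls were induced DMSO wells for no effect and uninduced yeast grown without galactose for full effect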
NALP1 inh – NALP1 inflammasome inhibitors in reconstituted yeast, colorimetric, S. cerevisiae, triplicate retest; S. cerevisiae NALP1/ASC/caspase-1 growth, X-gal OD620, 72 h; inhibition, % at 10 µM; 280,000 compounds, 0.61% hits; AID 2071, 2009; in the data active means inhibition mostly above about 24%, no sharp cut-off; inactive means mostly below about 32%
tim23-1 inh – growth inhibitors of tim23-1 mutant yeast, primary screen, luminescence, uHTS; inhibition, % at 20 µM; S. cerevisiae tim23-1 growth, BacTiter-Glo luminescence, 24 h; AID 463212, 2010; 330,000 compounds, 1.3% hits;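 active means growth inhibition of the mutant yeast at or above 50%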;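 further: temperature-sensitive mutant grown at 25 °C; plate controls were DMSO-treated mutant yeast for no effect and medium wells lacking yeast for full effect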
TIM10 inh – growth inhibitors of isogenic TIM10 control yeast, primary screen, counter-screen for tim10-1 yeast inhibitor project, luminescence, uHTS; S. cerevisiae TIM10 strain growth, BacTiter-Glo luminescence, 24 h; inhibition, % at 10 µM; 330,000 compounds, 1.4% hits;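 active means inhibition of 40% or more at the single tested concentration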;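 further: wild-type TIM10 isogenic control strain grown at permissive 25 °C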
tim10-1 inh – growth inhibitors of tim10-1 mutant yeast, primary screen, luminescence, uHTS. S. cerevisiae tim10-1 ts strain growth, BacTiter-Glo, 24 h. inhibition, % at 20 µM. 330,000 compounds, 2.2% hits;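 active means inhibition of at least 40%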;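 further: mutant grown at 25 °C; 0% = DMSO wells with yeast and 100% = wells holding no yeast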
V-ATPase pHluor – regulators of yeast V-ATPase proton pumping, primary screen, pHLuorin cytosolic pH fluorescence | response, % at 10 µM | 350,000 compounds, 0.37% hits | S. cerevisiae; in the data active means response mostly above about 7.3%, no sharp cut-off; inactive means mostly below about 5.4%; further: actives read high
tim10-1 confirm – growth inhibitors of tim10-1 mutant yeast, confirmation, single concentration, luminescence, S. cerevisiae; inhibition, % at 20 µM; shares compounds with tim10-1 inh; 7,400 compounds, 56% hits; AID 463213, 2010; S. cerevisiae tim10-1 ts strain growth, BacTiter-Glo, 24 h;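 active means inhibition of yeast growth at or above a set limit in either of two repeat tests at 20 µM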;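 further: tim10-1 mutant grown at permissive 25 °C to find synthetic lethal compounds; 0% = DMSO yeast wells and 100% = medium wells without yeast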
Numbers without * were called inactive; x = no result given.

SMILES	NLRP3 yeast inh	NALP1 inh	tim23-1 inh	TIM10 inh	tim10-1 inh	V-ATPase pHluor	tim10-1 confirm
COc1cccc(C(=O)Nc2ccc(-n3nncc3C(C)(C)C)cc2)c1	13.8	-6.2	31.0	22.4	34.0	1.7	x
Cc1cc(C)n(-c2ccc(C(=O)NC3CCCCC3)cc2)n1	3.5	-9.2	2.7	26.1	22.8	-5.1	x
O=C(Cc1ccc(S(=O)(=O)N2CCOCC2)s1)Nc1ccc2c(c1)CCC2	-3.5	2.1	27.4	31.2	40.7*	4.0	16.9
COc1cccc(C(=O)NCCS(=O)(=O)NC2CCCC2)c1	15.8	x	6.0	5.5	9.8	-1.6	x
N#CC1=C(N)Oc2cc3ccccc3cc2C1c1cccnc1 (centres undefined)	-3.6	3.3	-0.2	23.2	23.5	-2.1	x
COc1ccc(C(Nc2ccccn2)c2oc(CO)cc(=O)c2O)cc1 (centres undefined)	14.7	24.3	-11.7	9.7	19.1	-4.5	x
CSc1ncc(Cl)c(C(=O)Nc2nnc(SC/C=C/c3ccccc3)s2)n1	-14.1	28.5	28.6	16.0	41.8*	-0.8	38.6*
COC(CNC(=O)c1cnn2c(C)c(Cc3ccccc3)c(C)nc12)OC	7.6	-1.9	26.2	-1.9	40.3*	-1.1	23.5
CCc1cccc(CC)c1NC(=O)CN1CCN(c2ccccc2)CC1	7.9	28.1	17.5	12.2	24.7	1.8	x
CCOc1ccc(CCNC(=O)C(C)N2C(=O)CC(C)(C)Sc3ccccc32)cc1 (centres undefined)	-4.7	-6.2	38.9	12.0	41.6*	-0.8	25.4
c1ccc(-c2cn3nc(-c4ccccc4)sc3n2)cc1	21.6	x	-4.6	-0.2	15.8	-5.2	x
O=C(COc1ccccc1)OCc1csc(Nc2ccccc2)n1	-8.8	32.7	29.3	14.8	16.1	-4.4	x
COc1cccc(NC(=O)Nc2cc(C)ccc2OC)c1	35.8	1.2	36.5	38.0	40.4*	-1.3	29.1
Cc1ccc(S(=O)(=O)N(C)CC(=O)N2CCCCCCC2)cc1	30.3	x	21.3	-0.2	13.1	-5.2	x
CN(C(=O)c1nn(C)c2c1CSc1ccccc1-2)c1ccccc1Cl	21.6	11.2	41.3	12.4	40.6*	0.3	6.2
Cc1cc(C)n(-c2nnc(NC34CC5CC(CC(C5)C3)C4)nn2)n1	2.5	22.7	46.6	28.6	56.6*	0.0	42.2*
CC1(C)Cc2c(cnn2-c2ccc(F)cc2)C(NC(=O)c2ccoc2)C1 (centres undefined)	-0.3	12.8	35.6	14.5	40.1*	0.3	8.0
Cc1nn(-c2ccccc2)c(Cl)c1C1C(C#N)=C(N)Oc2c1c(C)nn2-c1ccccc1 (centres undefined)	6.7	9.2	34.4	-2.0	47.0*	1.7	19.4
Cc1ccc2nc(CNC(=O)C3CCC(=O)N(Cc4ccccc4F)C3)cn2c1 (centres undefined)	8.1	4.3	-6.7	1.3	-2.9	1.8	x
O=c1c2ccccc2oc2cc(-c3ccc4cc[nH]c4c3)ccc12	-6.6	x	7.4	6.3	2.9	-1.0	x
O=C(CCc1nnc2n(Cc3ccccc3)c(=O)c3ccccc3n12)NCCCN1CCCCC1	4.6	1.2	6.9	11.1	0.0	0.1	x
CSc1ccccc1OCc1cc(C(=O)N2CCN(c3ncccn3)CC2)no1	15.8	3.8	44.6	33.4	46.3*	-2.2	29.2
COc1ccc(Br)cc1/C=N/Nc1cccc(C(=O)O)c1	-1.3	34.0	25.0	1.1	5.7	-3.1	x
Cc1cccc(Nc2ncccc2C(=O)NCc2cccs2)c1C	5.9	-1.0	40.6	37.5	52.1*	3.1	34.5*
COc1ccc(N2CC(C(=O)OCC(=O)Nc3cccc(C)c3)CC2=O)cc1 (centres undefined)	1.1	8.7	7.7	-10.0	0.3	-1.7	x
SMILES	NLRP3 yeast inh	NALP1 inh	tim23-1 inh	TIM10 inh	tim10-1 inh	V-ATPase pHluor	tim10-1 confirm
C=CCOC(=O)C(C#N)c1nc2ccccc2nc1N1CCCC1 (centres undefined)	35.3	17.4	38.2	17.7	40.6*	-4.3	27.8
CCOC(=O)c1sc2nc3c(cc2c1N)COC(C)(CC)C3 (centres undefined)	8.8	-16.1	30.7	34.2	42.8*	-1.3	27.6
Cc1ccc(N2CC(C(=O)OCC(=O)Nc3ccc(F)cc3F)CC2=O)cc1 (centres undefined)	4.8	x	16.5	17.7	8.1	-0.3	x
COc1ccc(Cn2nnnc2CN2CCC(c3nc4ccccc4s3)CC2)cc1	4.1	-17.4	9.8	29.8	40.8*	6.5	18.1
Nc1cccc2c1C(=O)N(C(=O)/C=C/c1cccc(Br)c1)C2=O	x	5.1	x	x	x	-7.5	x
CCOc1cc(NC(=O)c2ccccc2OC)c(OCC)cc1NC(=O)c1ccccc1	6.8	16.0	-16.8	-0.2	-19.4	-21.1	x
CCc1ccc(OCC(O)CN2CCCC2)cc1 (centres undefined)	11.9	-29.3	-4.8	-10.3	-2.3	-5.0	x
O=C(C=Cc1ccco1)c1ccc2ccccc2c1	x	x	x	x	x	-4.8	x
COc1ccc(CCNS(=O)(=O)c2ccc(OC)cc2)cc1	17.9	-3.4	41.1	3.6	43.9*	7.4	31.6
CCOC(=O)c1c2c(n(C)c1COC)C(=O)C(=O)c1ccc(Br)cc1-2	11.9	x	41.4	6.2	47.7*	x	12.9
O=C(Nc1cccc(Cl)c1)c1ccc(NCC2CCCO2)c([N+](=O)[O-])c1 (centres undefined)	19.2	26.1	-8.0	9.3	-0.2	-0.1	x
CCN1c2ccccc2-c2nc3ccccc3n2C1c1cccs1 (centres undefined)	26.4	46.9	38.3	26.7	40.3*	4.2	16.5
O=C(Cc1cccc(C(F)(F)F)c1)OCC(=O)N1CCN(S(=O)(=O)c2ccc(Cl)cc2)CC1	8.4	x	18.4	7.5	47.4*	-0.2	14.9
COc1cccc(NC(=O)CN(c2ccc(C)cc2)S(=O)(=O)c2c(C)nn(C)c2C)c1	-12.7	0.4	29.8	29.7	39.9	-3.9	x
COc1ccc(C(=O)N/N=C(\N)c2cc3ccccc3oc2=O)cc1	-14.7	4.4	4.2	-14.4	10.4	1.5	x
Cc1ccccc1N1C(=O)C(Oc2ccc(Cl)cc2)C1CNC(C)(C)C (centres undefined)	11.5	-2.4	17.3	16.0	32.2	-1.8	x
CCC(C)(C)NC(=O)C(c1ccccn1)N(C(=O)c1csnn1)c1ccc(C)c(C)c1 (centres undefined)	19.8	-7.6	14.1	2.7	4.8	5.3	x
Cc1ccc(-n2c(SCC(=O)OC(C)C)nnc2-c2ccccn2)cc1	7.8	3.5	35.8	29.8	41.8*	1.2	34.9*
COc1ccc(NC(=O)c2cn(C)c(=O)c3cc(OC)c(OC)cc23)cc1OC	11.4	10.5	8.3	6.7	22.1	4.3	x
COc1cc2c(cc1OC)CN(c1ccc([N+](=O)[O-])cc1Cl)CC2	20.0	12.5	36.9	30.5	40.6*	-0.9	50.0*
CCN(Cc1ccccc1)S(=O)(=O)c1ccc(C(=O)N(CCCN(C)C)c2nc3cc4c(cc3s2)OCCO4)cc1	22.9	x	8.0	-60.8	46.2*	1.0	4.2

Screening data deposited in PubChem by several laboratories.
